About 21,000 targets were measured; listed, in parts, are those with the largest changes and a random draw of the rest.
Compound: CC1Cc2ccccc2N1C(=O)C1CCCN(C1)C(=O)CCl (mixture of isomers) [TRIM25 ligand 11 (diastereomer mixture)]
Test: probe-labelled cysteine peptide fold change vs DMSO (competition) (log2 fold change); higher = less target engagement (more negative = stronger competition)
Details: THP-1, incubation time: 4 h
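Further: competitive chemoproteomic profiling in live THP-1 cells with an iodoacetamide desthiobiotin (IA-DTB) probe, comparing probe-labelled peptide intensities in compound-treated cells against DMSO-treated controls.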

UniProt Q8N4P2, sequence (Q8N4P2 whole entry): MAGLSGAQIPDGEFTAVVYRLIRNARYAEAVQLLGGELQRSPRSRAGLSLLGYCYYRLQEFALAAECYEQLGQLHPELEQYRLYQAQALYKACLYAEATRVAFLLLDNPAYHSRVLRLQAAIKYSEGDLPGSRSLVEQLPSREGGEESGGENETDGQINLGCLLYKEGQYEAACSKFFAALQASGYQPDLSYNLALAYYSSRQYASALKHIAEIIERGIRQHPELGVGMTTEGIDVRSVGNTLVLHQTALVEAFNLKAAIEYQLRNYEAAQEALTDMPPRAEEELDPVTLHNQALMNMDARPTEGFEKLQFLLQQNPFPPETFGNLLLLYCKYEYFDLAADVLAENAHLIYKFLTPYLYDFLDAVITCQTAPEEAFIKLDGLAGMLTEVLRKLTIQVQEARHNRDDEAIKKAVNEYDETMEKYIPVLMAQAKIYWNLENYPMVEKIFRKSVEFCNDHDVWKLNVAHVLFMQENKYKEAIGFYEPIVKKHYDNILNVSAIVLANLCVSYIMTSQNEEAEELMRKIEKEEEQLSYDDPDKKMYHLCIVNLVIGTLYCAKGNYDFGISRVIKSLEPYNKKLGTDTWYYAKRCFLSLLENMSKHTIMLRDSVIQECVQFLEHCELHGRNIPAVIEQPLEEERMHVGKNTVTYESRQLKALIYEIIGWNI
UniProt Q9UNY4, sequence (Q9UNY4 whole entry, looked up): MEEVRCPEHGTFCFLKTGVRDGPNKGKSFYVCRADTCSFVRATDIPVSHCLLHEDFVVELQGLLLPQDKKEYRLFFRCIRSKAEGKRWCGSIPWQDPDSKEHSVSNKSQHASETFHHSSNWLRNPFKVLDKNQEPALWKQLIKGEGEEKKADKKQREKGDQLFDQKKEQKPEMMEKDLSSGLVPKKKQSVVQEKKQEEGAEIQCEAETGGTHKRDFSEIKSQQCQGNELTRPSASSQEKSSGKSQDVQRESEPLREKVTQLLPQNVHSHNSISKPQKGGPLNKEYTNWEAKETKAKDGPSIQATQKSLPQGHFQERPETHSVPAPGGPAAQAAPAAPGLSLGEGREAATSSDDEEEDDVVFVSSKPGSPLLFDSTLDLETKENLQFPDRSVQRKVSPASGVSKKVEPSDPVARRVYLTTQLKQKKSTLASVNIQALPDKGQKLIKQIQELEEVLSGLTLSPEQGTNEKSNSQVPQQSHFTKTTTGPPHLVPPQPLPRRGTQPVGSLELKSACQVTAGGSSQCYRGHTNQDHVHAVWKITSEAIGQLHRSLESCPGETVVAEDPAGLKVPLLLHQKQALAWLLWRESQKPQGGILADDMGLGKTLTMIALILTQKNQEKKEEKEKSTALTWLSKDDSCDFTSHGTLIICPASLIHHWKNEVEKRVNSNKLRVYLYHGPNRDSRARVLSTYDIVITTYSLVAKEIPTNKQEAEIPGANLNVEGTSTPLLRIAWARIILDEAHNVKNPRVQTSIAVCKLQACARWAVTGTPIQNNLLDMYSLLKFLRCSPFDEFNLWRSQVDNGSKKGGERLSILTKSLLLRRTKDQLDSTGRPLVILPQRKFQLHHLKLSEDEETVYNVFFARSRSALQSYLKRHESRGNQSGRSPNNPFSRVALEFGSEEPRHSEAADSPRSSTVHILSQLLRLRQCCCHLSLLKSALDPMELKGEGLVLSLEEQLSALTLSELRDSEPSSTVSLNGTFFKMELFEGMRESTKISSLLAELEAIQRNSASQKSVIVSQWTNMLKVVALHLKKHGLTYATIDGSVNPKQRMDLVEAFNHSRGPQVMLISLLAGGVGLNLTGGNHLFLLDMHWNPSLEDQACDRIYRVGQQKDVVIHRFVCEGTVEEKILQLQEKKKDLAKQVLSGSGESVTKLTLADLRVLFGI
UniProt P41226, sequence (P41226 whole entry, looked up): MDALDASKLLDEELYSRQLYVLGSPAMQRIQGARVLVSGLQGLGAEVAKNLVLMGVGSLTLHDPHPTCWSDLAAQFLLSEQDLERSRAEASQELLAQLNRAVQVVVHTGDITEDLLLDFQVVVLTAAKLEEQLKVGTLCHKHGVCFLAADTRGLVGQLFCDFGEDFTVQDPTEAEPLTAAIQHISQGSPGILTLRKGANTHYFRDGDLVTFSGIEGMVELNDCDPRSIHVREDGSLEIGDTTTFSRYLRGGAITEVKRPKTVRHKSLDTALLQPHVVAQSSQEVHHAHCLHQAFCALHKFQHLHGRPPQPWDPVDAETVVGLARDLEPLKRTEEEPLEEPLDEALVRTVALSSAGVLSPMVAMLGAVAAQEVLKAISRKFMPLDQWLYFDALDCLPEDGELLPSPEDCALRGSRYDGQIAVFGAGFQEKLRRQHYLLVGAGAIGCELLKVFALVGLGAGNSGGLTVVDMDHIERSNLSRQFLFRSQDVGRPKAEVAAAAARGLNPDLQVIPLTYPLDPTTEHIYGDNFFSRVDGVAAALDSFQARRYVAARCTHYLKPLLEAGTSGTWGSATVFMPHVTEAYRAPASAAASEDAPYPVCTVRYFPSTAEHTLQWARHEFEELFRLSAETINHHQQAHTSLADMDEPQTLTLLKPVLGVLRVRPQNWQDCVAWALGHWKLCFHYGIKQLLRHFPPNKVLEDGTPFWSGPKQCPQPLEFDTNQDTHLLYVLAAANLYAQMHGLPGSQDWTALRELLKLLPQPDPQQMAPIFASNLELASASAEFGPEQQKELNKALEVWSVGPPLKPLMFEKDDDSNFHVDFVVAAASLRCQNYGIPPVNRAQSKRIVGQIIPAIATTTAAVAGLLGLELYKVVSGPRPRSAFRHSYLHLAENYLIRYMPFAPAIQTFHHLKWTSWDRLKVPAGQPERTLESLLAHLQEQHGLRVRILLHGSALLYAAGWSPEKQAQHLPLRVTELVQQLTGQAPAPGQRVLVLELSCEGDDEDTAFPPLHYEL
UniProt Q9H6Y2, sequence (Q9H6Y2 whole entry, looked up): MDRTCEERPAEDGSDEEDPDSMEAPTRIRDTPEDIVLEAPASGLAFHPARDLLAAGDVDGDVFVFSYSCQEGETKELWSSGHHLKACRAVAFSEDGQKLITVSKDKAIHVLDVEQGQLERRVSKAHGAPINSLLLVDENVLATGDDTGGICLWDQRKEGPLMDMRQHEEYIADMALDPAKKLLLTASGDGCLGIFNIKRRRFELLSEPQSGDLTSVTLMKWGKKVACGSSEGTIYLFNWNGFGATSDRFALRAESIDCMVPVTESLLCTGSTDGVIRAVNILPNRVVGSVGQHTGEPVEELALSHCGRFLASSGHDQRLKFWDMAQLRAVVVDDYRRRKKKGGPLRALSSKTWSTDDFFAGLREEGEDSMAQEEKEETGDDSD
UniProt Q6NUM6, sequence (Q6NUM6 whole entry): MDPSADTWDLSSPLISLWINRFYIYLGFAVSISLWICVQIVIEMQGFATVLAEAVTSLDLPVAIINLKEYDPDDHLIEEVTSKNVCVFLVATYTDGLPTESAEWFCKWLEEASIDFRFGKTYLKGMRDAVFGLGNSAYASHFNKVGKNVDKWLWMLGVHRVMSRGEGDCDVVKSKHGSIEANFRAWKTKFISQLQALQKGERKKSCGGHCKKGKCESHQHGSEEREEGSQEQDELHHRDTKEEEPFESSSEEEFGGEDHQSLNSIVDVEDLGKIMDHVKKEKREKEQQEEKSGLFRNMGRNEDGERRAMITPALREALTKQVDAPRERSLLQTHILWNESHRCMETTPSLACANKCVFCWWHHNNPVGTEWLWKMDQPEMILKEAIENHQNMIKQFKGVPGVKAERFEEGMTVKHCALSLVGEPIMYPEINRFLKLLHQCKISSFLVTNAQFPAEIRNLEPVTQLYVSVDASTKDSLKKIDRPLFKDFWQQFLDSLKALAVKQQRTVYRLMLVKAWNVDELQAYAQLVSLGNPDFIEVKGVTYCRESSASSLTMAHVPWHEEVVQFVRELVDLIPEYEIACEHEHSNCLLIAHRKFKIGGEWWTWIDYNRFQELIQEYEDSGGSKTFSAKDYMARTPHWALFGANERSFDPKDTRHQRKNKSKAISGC
UniProt Q9NZ09, sequence (Q9NZ09 whole entry, looked up): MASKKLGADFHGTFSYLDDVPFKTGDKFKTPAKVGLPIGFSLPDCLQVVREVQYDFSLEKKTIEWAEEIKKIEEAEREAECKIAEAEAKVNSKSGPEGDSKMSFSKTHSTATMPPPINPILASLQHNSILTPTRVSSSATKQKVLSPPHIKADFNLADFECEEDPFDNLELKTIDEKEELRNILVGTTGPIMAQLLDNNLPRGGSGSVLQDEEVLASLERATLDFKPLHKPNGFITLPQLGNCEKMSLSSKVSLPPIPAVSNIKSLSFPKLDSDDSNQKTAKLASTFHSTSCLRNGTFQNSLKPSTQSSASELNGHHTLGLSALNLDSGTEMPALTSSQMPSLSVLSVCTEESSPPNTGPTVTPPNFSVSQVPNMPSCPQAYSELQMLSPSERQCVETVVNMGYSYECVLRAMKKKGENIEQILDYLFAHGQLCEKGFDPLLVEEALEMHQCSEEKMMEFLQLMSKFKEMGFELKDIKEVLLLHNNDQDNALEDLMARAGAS
UniProt Q16881, sequence (Q16881 whole entry, looked up): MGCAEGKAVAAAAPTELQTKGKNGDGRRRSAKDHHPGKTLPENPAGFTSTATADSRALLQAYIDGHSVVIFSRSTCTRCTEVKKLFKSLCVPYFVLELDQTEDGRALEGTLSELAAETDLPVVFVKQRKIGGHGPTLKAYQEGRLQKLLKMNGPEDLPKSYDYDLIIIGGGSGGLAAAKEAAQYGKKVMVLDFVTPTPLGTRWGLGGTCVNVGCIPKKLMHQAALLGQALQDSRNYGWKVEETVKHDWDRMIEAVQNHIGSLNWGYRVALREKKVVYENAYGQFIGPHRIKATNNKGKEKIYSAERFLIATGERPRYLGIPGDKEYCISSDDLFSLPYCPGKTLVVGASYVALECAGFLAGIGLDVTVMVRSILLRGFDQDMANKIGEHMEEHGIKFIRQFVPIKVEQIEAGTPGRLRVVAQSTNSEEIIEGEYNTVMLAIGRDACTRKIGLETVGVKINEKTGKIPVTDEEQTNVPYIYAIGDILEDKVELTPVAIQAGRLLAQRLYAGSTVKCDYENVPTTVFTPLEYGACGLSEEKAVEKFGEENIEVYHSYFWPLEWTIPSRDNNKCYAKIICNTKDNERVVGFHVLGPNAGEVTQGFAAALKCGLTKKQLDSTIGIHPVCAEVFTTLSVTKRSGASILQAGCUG

| Target | probe-labelled cysteine peptide fold change (10 µM) | probe-labelled cysteine peptide fold change (50 µM) |
| --- | --- | --- |
| TTF2_Q9UNY4_50_ATDIPVSHCLLHEDFVVELQGLLLPQDK (UniProt Q9UNY4) | 0.0771 | 0.271 |
| TYW1B_Q6NUM6_581_ELVDLIPEYEIACEHEHSNCLLIAHR (UniProt Q6NUM6) | 0.268 | 0.256 |
| UBAP1_Q9NZ09_243_ATLDFKPLHKPNGFITLPQLGNCEK (UniProt Q9NZ09) | -0.241 | -0.382 |
| USP34_Q70CQ2_2033_CQVADMK (UniProt Q70CQ2) | 0.0209 | 0.0671 |
| TXNRD1_Q16881_577_IICNTK (UniProt Q16881) | 0.634 | 0.851 |
| WDR55_Q9H6Y2_5_TCEERPAEDGSDEEDPDSMEAPTR (UniProt Q9H6Y2) | -0.76 | -0.645 |
| UACA_Q9BZF9_481_ALALECER (UniProt Q9BZF9) | -0.0367 | 0.0956 |
| WDR47_O94967_672_GSIYCVAWSPCGQLLATGSNDK (UniProt O94967) | -0.126 | -0.567 |
| TTC30B_Q8N4P2_619_DSVIQECVQFLEHCELHGR (UniProt Q8N4P2) | 0.056 | 0.655 |
| WDR47_O94967_322_SLNPALDGLTCGLTSHDK (UniProt O94967) | 0.104 | -0.116 |
| UBA7_P41226_223_DGDLVTFSGIEGMVELNDCDPR (UniProt P41226) | 0.000986 | 0.0382 |

— the supplement of paper PMC12067093, “Discovery and optimisation of a covalent ligand for TRIM25 and its application to targeted protein ubiquitination” (Chemical Science, 2025)
